# From PubChem BioAssay (Tox21)
# Records with an inconclusive call do not appear. Active and inactive are the calls of the source. Calls follow the shape of the dose curve; as a rule, active = well fitted cell-killing curve with a large enough effect in the repeat runs; inconclusive = weak or mixed curves, or effect the other way; inactive = flat fitted curve, though single readings scatter.
# Assay: cAMP Responsive Elements (CRE) small molecule agonists, cell-based qHTS assay: qHTS cell viability counter screen (AID 2060914); also: nearly all actives have a fitted effect of over 50% in size
# Settings: CRE-bla HEK293T viability, CellTiter-Glo luminescence, 5 h; series mostly up to 92.4 µM; activity change, negative = cytotoxicity: at the top concentration
# Procedure, shortened: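 In the same wells as the reporter read, viability of CRE-bla HEK 293T cells was quantified by CellTiter-Glo luminescence after a 3 h compound exposure.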
# % is scaled to controls: 0 for no effect and ±100 for the full control effect.
SMILES,"activity change, negative = cytotoxicity",Potency
Cc1nn(-c2cc(NS(C)(=O)=O)c(Cl)cc2Cl)c(=O)n1C(F)F,10.8% (inactive),
OCCN(CCO)CCO,6.77% (inactive),
Cc1ccc(N)cc1N,,inactive
Cc1cnc2c(C(=O)O)c(Cl)ccc2c1,3.99% (inactive),
Nc1ccc(Br)cc1,,inactive
ClSC(Cl)(Cl)Cl,-0.229% (inactive),
FC(Cl)(Cl)Cl,-3.42% (inactive),
CN(C)NC(=O)CCC(=O)O,,inactive
NC(=O)CN1CCCC1=O,,inactive
CN1C[C@H](C(=O)N[C@]2(C)O[C@@]3(O)[C@@H]4CCCN4C(=O)[C@H](Cc4ccccc4)N3C2=O)C=C2c3cccc4[nH]cc(c34)C[C@H]21,,inactive
Clc1cccc(SC2CCNCC2)n1,16.2% [at 42.5 µM] (inactive),
Cc1ccc(N=C=O)cc1N=C=O,,inactive
N[C@@H]1C[C@H]1c1ccccc1,5.61% [at 42.5 µM] (inactive),
CCCCNC(=O)OCC#CI,,inactive
CCCCCCCC(=O)Cl,-0.271% (inactive),
N[C@@H](Cc1ccc(N(CCCl)CCCl)cc1)C(=O)O,,inactive
CON(C)C(=O)Nc1ccc(Cl)c(Cl)c1,,inactive
II,-14.7% (inactive),
Nc1ccc(Cc2ccc(N)c(Cl)c2)cc1Cl,-1.37% (inactive),
CCCCOC(=O)c1ccccc1C(=O)OCCCC,,inactive
CCOP(=S)(OCC)SCS(=O)(=O)C(C)(C)C,-11.4% (inactive),
CCN(CC)CCOC(=O)C(O)(c1ccccc1)c1ccccc1,13.2% [at 42.5 µM] (inactive),
c1ccc(N2CCNCC2)cc1,0.652% [at 42.5 µM] (inactive),
c1cc2c3c(cccc3c1)CC2,,inactive
COC(=O)N(C(=O)N1CO[C@@]2(C(=O)OC)Cc3cc(Cl)ccc3C2=N1)c1ccc(OC(F)(F)F)cc1,5.36% (inactive),
O=[N+]([O-])/N=C1\NCCN1Cc1ccc(Cl)nc1,6.19% (inactive),
